FLuc inh – Firefly luciferase inhibition profiling of diverse chemical library using quantitative high-throughput screening. Luciferin 4-monooxygenase (Photinus pyralis), P08659. purified P. pyralis luciferase, luminescence, biochemical. Potency, µM (titrated, usually from 115 µM), most hits filed as inhibitors. 76,000 tested, 2.5% active. AID 1347043, 2019; further: nearly all actives have a fitted effect of over 65% in size
Target sequence (P08659 whole entry, looked up): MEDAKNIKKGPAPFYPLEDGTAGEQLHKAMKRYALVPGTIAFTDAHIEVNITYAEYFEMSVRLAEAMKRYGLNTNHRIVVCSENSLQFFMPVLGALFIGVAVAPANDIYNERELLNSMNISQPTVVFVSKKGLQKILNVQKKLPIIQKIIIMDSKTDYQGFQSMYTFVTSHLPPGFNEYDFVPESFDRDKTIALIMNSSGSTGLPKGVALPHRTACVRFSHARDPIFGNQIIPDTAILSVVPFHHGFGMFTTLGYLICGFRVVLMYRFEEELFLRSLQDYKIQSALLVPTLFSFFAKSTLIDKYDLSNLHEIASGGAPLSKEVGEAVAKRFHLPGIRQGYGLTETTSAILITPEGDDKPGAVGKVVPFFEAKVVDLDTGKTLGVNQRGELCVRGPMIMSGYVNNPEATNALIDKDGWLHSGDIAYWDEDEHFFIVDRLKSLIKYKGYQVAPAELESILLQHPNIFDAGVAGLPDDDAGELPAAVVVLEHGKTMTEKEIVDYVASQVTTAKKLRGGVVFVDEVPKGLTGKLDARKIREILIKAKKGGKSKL
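Cell-free enzyme assay, 10nM P. pyralis luciferase, luciferin and ATP each at 10uM. Inhibition profiled over a 6-point titration, read as luminescence.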
NPR1 antag – Natriuretic polypeptide receptor (hNpr1) antagonism - Primary qHTS. Potency, µM (top dose mostly 46.3 µM), most hits filed as inhibitors. HEK293 hNpr1 GloSensor cGMP, ANP-stimulated luminescence. Atrial natriuretic peptide receptor 1 (Homo sapiens), P16066. 76,000 tested, 1.6% active; calls by dose curve; further: nearly all actives have a fitted effect of over 60% in size
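Compound pre-incubated 30 min at room temperature on GloSensor-loaded HEK293 cells stably carrying hNpr1 and the pGS-40F cGMP biosensor. Stimulation uses hNppA at 0.1 nM final; luminescence is taken at baseline and 20 min post-agonist.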
3T3 cytotox – Cytotoxic Profiling in NIH 3T3 Cell Line of Diverse Libraries Using Quantitative High-Throughput Screening; NIH 3T3 viability, CellTiter-Glo ATP luminescence, 48-72 h; Potency, µM (titrated, usually from 96.7 µM), hits mostly inhibitors; 94,000 tested, 4.3% active; further: nearly all actives have a fitted effect of over 55% in size
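ATP-dependent luminescence (CellTiter-Glo) served as the viability signal for NIH 3T3 cells treated with compound for 48 or 72 hr at 37 °C.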
GPT2 inhibitor – Primary qHTS assay for inhibitors of Glutamate pyruvate transaminase 2 (GPT2). Alanine aminotransferase 2 (Homo sapiens), Q8TD30. Recombinant GPT2, coupled pyruvate oxidase/HRP Amplex Red fluorescence. Potency, µM (titrated, usually from 57.7 µM), actives largely listed as inhibitors. 100,000 tested, 0.25% active; further: nearly all actives have a fitted effect of over 60% in size
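Inhibition is scored from Amplex Red fluorescence generated when pyruvate oxidase and HRP act on pyruvate released by GPT2. Reactions contain 10ng/uL enzyme, 250uM a-KG and 2mM L-alanine and run 30 min at room temperature.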
HEK293 tox – Cytotoxic Profiling in HEK 293 Cell Line of Diverse Libraries Using Quantitative High-Throughput Screening | HEK 293 viability, ATP luminescence (CellTiter-Glo), 48-72 h | Potency, µM (titrated, usually from 115 µM), actives largely listed as inhibitors | 94,000 tested, 6.6% active | AID 1345083, 2018; further: nearly all actives have a fitted effect of over 60% in size
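Luminescence from cellular ATP, measured with CellTiter-Glo, indicates HEK 293 viability. Cells plated at 250 cells/well are treated with compound for 48 or 72 hr at 37 degree Celsius before reagent addition.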
Of the large screens only hits and unclear results are named; the others gave an inactive call. Compounds with a hit are over-represented: about 10% of the library has one in this group of screens. Unless noted, the call rests on the fitted dose curve; in most records, active means well fitted curve in the direction sought with a large enough effect; inconclusive means small, poorly fitted or top-dose-only effect, or another doubt; inactive means no such curve, though single readings can be large; an effect the other way counts as inactive or inconclusive.

CC(C)CC(=O)O[C@@H]1OC=C(CO[C@@H]2O[C@H](CO)[C@@H](O)[C@H](O)[C@H]2O)[C@H]2[C@@H]3O[C@H]3[C@@](O)(CO)[C@@H]12	none (no result: FLuc inh, NPR1 antag, 3T3 cytotox, HEK293 tox)
O=C(c1ccccc1)N1CCC2(CC1)CC(=O)N(c1ccccc1)c1ccccc1O2	none
CC(=O)Nc1ccc(NC(=O)c2c(C)oc3ccn(Cc4ccc(F)cc4)c(=O)c23)cc1	HEK293 tox inconclusive
O=C1NCCCCCCN(S(=O)(=O)c2cccc3cccnc23)[C@H]2CCCC[C@@H]12	HEK293 tox inconclusive
COCCNC(=O)c1cc(NC(=O)C(C)C)cc2nc(C)ccc12	none
CC(=O)N1CC2(CCN(C(=O)c3ccc(Cl)cc3)CC2)Cc2ccccc21	3T3 cytotox 10µM, HEK293 tox inconclusive (no result: FLuc inh, NPR1 antag)
CN1Cc2c(cc(N3CCOCC3)nc2-c2cnn(C)c2)C1=O	3T3 cytotox 25.1µM, HEK293 tox inconclusive
Cc1ccc(C)c(C(=O)N2CCN(C(=O)c3nnn4c3COC(c3ccccc3)C4)CC2)c1 (centres undefined)	HEK293 tox 39.8µM
NC(=O)[C@@H]1CN(C(=O)c2ccccc2)C[C@H]1COc1ccccc1	none
COc1ccc(OCc2nc(C)c(CCO)c(=O)n2CC(=O)Nc2cccc(F)c2)cc1	none
CCC(CC)n1c(=O)n(Cc2ccc(C(=O)N(C)C)o2)c2cc(C(=O)O)cnc21	none
CNC(=O)[C@@H]1C[C@@H](n2cc(CNC(=O)Nc3ccc(Cl)cc3C)nn2)CN1	HEK293 tox 35.5µM
O=C(NC1CCCC1)N1CCN(c2nccc(Nc3ccccc3F)n2)CC1	3T3 cytotox inconclusive, HEK293 tox 45µM (no result: FLuc inh, NPR1 antag)
Cc1ccsc1C(=O)Nc1ccc(-c2nnc3n2CCCC3)cc1	FLuc inh 35µM, 3T3 cytotox inconclusive
COc1ccc(C(C(=O)O)N2CCc3sccc3C2)c(OC)n1 (centres undefined)	none
O=C(Nc1ccc(Cl)cc1Cl)c1cccn2cncc12	FLuc inh 44.7µM, 3T3 cytotox inconclusive, HEK293 tox inconclusive
C=CCS(=O)(=O)N1CCCC(CCc2cccc(OC)c2)C1 (centres undefined)	GPT2 inhibitor inconclusive, HEK293 tox inconclusive
CSCCNC(=O)C1CN(c2cccc(Cl)c2)C(=O)N1 (centres undefined)	none
COc1ccc(CCc2nc3nccc(-c4ccc5c(c4)OCCCO5)n3n2)cc1OC	FLuc inh inconclusive, 3T3 cytotox inconclusive, HEK293 tox 44.7µM
CC(C)NC(=O)N[C@H]1CCN2C(=O)c3cc(/C=C/c4ccccc4)ccc3NC(=O)[C@H]12	FLuc inh 4µM
CCOC(=O)CN1Cc2ccccc2N(CC(O)COc2ccc(OC)cc2)CCC1=O (centres undefined)	HEK293 tox inconclusive (no result: FLuc inh, NPR1 antag, GPT2 inhibitor)
COc1ccc(C2Cn3nnc(C(=O)N4CCN(C(=O)c5ccccc5)CC4)c3CO2)cc1 (centres undefined)	HEK293 tox inconclusive
O=C(N1CCC(N[S+](=O)([O-])c2cccnc2)CC1)N1CC2CC(C1)[C@H]1CCCC(=O)N1C2 (some centres undefined)	none
O=C(NCc1ccccn1)c1cccc2c1CCN2C(=O)C1CC1	3T3 cytotox inconclusive
CN(C(=O)Nc1ccc(Cl)cc1)C1CCCc2ccccc21 (centres undefined)	FLuc inh 28.2µM, 3T3 cytotox inconclusive, HEK293 tox 89.1µM
O=c1ccc(N2CCC(NS(=O)(=O)c3ccc(Cl)s3)CC2)nn1CC1CC1	NPR1 antag inconclusive, 3T3 cytotox inconclusive, HEK293 tox inconclusive
COc1ccccc1C(=O)NCCn1ccn2nc(-c3cc(C)ccc3C)cc2c1=O	3T3 cytotox inconclusive, HEK293 tox inconclusive
COc1ccc(-n2cc(CN3CCC(CO)CC3)c(-c3cccc(F)c3)n2)cc1	3T3 cytotox 79µM, HEK293 tox inconclusive
COc1ccc(-c2ccc(C(=O)NCc3ccc(F)cc3F)c(Cl)c2)nn1	HEK293 tox inconclusive (no result: FLuc inh, NPR1 antag, GPT2 inhibitor)
Cn1ccc(NC(=O)C2(C)CCc3cnc(NCc4ccccc4)nc32)n1 (centres undefined)	3T3 cytotox 20µM, HEK293 tox inconclusive
Cc1ccccc1C(=O)N1CCCC(N2C(=O)c3c(c(C)nn3-c3ccccc3)C2C(C)C)C1 (centres undefined)	3T3 cytotox 40µM, HEK293 tox 22µM (no result: FLuc inh, NPR1 antag, GPT2 inhibitor)
CN(Cc1ccccn1)C1CCc2ccccc21 (centres undefined)	none
COc1cc(CN2CC[C@H](c3nc4ccccc4o3)C2)cc(OC)c1OC	3T3 cytotox inconclusive, HEK293 tox 70.8µM
O[C@@H]1C[C@@H](c2nc(-c3ccc4c(c3)OCO4)no2)N(CC2CC2)C1	FLuc inh 22µM, HEK293 tox inconclusive
CC(=O)N1CC2(CCN(C(=O)c3ccc(C)s3)CC2)CC1C(=O)O (centres undefined)	none
Cc1ccc(Nc2ccnc(N3CCCC(C(=O)NCCc4ccc(F)cc4)C3)n2)cc1 (centres undefined)	3T3 cytotox 31.6µM, HEK293 tox 31.6µM (no result: FLuc inh, NPR1 antag)
Cc1ccc(NC(=O)N2CCCC2c2nncn2C2CCCC2)cc1F (centres undefined)	none
O=C(c1cc(Cl)ccc1F)N1CCCC(n2cc(-c3nc(-c4ccccc4)no3)nn2)C1 (centres undefined)	FLuc inh inconclusive, NPR1 antag 15.8µM, 3T3 cytotox inconclusive, HEK293 tox 31.6µM
COC(=O)CNC(=O)C1CCCN(Cc2cccc(-c3cccs3)c2)C1 (centres undefined)	3T3 cytotox inconclusive (no result: FLuc inh, NPR1 antag)
CCN1C(=O)C2(CCN(S(=O)(=O)c3ccc(Cl)cc3C)CC2)c2ccccc21	3T3 cytotox inconclusive, HEK293 tox 10µM
